Screening data as filed in PubChem BioAssay.
The list is not random: actives were taken first. Their share in the collection is about 12%.
JMJD2A Tudor: blocks the human JMJD2A Tudor domain; AlphaScreen JMJD2A-Tudor / H3K4me3 peptide binding; Potency, µM (titrated, usually from 114 µM), for inactives: at the highest dose activity change, negative = inhibition, actives largely listed as inhibitors; hit rate 4.4% among 390,000; AID 504339; note: % is set by controls: 0 for no effect and ±100 for the full control effect; nearly all actives have a fitted effect of over 50% in size
Target sequence (O75164 whole entry, looked up, the tested form may be a part): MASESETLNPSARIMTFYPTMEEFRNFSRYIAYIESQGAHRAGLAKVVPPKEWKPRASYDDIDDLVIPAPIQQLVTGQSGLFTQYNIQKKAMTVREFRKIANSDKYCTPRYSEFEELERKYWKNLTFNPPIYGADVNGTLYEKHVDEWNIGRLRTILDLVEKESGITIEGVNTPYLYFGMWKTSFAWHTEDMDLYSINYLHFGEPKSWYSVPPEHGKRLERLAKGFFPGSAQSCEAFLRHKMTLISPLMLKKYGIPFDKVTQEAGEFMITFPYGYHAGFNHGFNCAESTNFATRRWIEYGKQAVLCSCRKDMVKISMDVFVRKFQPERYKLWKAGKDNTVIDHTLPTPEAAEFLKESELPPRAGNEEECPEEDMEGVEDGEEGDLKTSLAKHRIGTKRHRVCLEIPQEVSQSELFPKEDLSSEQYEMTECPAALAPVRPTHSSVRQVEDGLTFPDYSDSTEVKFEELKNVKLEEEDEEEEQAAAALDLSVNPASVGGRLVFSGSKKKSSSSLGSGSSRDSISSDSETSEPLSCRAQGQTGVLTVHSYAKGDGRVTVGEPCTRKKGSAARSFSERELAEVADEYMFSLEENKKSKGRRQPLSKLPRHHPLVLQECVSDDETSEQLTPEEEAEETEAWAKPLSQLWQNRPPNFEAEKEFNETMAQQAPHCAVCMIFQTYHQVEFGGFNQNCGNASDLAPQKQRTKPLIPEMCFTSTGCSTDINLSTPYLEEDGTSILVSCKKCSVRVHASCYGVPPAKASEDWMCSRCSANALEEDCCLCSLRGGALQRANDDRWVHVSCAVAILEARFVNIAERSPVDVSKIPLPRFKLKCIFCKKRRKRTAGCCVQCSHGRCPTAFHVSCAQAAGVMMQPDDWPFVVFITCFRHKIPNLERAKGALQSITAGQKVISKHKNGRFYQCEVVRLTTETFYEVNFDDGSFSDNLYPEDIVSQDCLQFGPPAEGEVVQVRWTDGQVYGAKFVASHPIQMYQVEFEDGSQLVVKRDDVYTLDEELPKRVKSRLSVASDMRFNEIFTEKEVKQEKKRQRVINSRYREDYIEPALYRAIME
HP1b binding inh: inhibitors of HP1-beta chromodomain binding to methylated histone tails; P83916; AlphaScreen HP1-beta / biotin-H3K9me3 peptide binding; Potency, µM (doses to about 114 µM), without a hit: at the top dose activity change, negative = inhibition, usual class: inhibitors; hit rate 0.56% among 390,000; AID 540317; note: nearly all actives have a fitted effect of over 70% in size
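Compound inhibition of the preformed complex between 50 nM HP1-beta and 50 nM biotinylated H3K9me3 peptide was read by AlphaScreen. Buffer was PBS pH 7.4 with 0.01% Tween-20. Incubations ran 30 min at room temperature, with 10 ug/mL donor/acceptor beads.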
BAZ2B block: inhibitors of human BAZ2B bromodomain; Q9UIF8; AlphaScreen BAZ2B-H3K14Ac peptide displacement; Potency, µM (titrated, usually from 114 µM), for inactives: top-dose activity change, negative = inhibition, most hits filed as inhibitors; hit rate 4.4% among 360,000; AID 504333; note: % is set by controls: 0 for no effect and ±100 for the full control effect; nearly all actives have a fitted effect of over 60% in size
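Inhibition is scored as reduced AlphaScreen emission. The BAZ2B/b-H3(5-23)K14Ac complex (50 nM each) in PBS pH 7.4, 0.01% Tween-20 meets compound (up to 110 uM) for 30 min at RT before bead addition.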
G9a block: inhibitors of human histone lysine methyltransferase G9a | Potency, µM (top dose mostly 102 µM), for the others: at the top dose activity, negative = inhibition, hits mostly inhibitors | G9a H3K9 monomethylation, AlphaScreen, 2 h | hit rate 8.8% among 350,000; note: % is set by controls: 0 for no effect and ±100 for the full control effect; nearly all actives have a fitted effect of over 75% in size
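Compounds were preincubated with 20 nM G9a for 15 min, after which biotinylated H3K9 peptide (500 nM) and SAM (20 uM) started a 2 h room-temperature reaction. Monomethylated product was quantified by antibody-based AlphaScreen chemiluminescence.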
TDP1 block: blocks human tyrosyl-DNA phosphodiesterase 1; hit rate 0.28% among 350,000; Potency, µM (top dose mostly 130 µM), without a hit: top-dose activity change, negative = inhibition, actives largely listed as inhibitors; recombinant TDP1, AlphaScreen DNA substrate cleavage; AID 485290; Q9NUW8; note: % is set by controls: 0 for no effect and ±100 for the full control effect; nearly all actives have a fitted effect of over 40% in size
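Here, a 5' biotin and 3' phosphotyrosine-FITC DNA oligonucleotide reports Tdp1 activity: intact substrate bridges AlphaScreen beads, while cleavage leaves a 3' phosphate and drops signal. All incubations at room temperature.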
Sfp inh: inhibitors of Bacillus subtilis Sfp phosphopantetheinyl transferase; Q9F4F7; Biochemical Sfp PPTase activity, qHTS; Potency, µM, for the others: largest response in the series, negative = inhibition, most hits filed as inhibitors; hit rate 3.5% among 310,000;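 note: the enzyme is Sfp with the accession as filed and its product quenches rhodamine fluorescence; 0% = enzyme reaction without inhibitor and -100% = no enzyme wells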
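Buffer: 50 mM Hepes-Na pH 7.6, 10 mM MgCl2, 0.01% Nonidet P-40, 0.01% BSA. Enzyme 15 nM, pre-exposed to compound 15 min; substrates then added and fluorescence change tracked over 30 min.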
* hit, by the source's call; ? = inconclusive; · = no result shown; ! = a repeat was not active; [ ] = another dose, or the depositor's remark. Calls come from the whole dose curve; as a rule, active = well fitted curve in the direction sought with a large enough effect; inconclusive = small, poorly fitted or top-dose-only effect, or another doubt; inactive = no such curve, though single readings can be large; an effect the other way counts as inactive or inconclusive. Potency is the fitted concentration of half-maximal effect.

SMILES	JMJD2A Tudor	HP1b binding inh	BAZ2B block	G9a block	TDP1 block	Sfp inh
COc1cc(-c2nc3ccccn3c2N)ccc1O	-19%	13%	-31%	50µM*	·	-3%
COc1ccccc1NC(=S)N(Cc1ccco1)Cc1cc2cc(C)cc(C)c2[nH]c1=O	-1%	27%	-9%	-11%[59 µM]	4%	11%
CCC(Sc1nc(C)cc(=O)[nH]1)C(=O)Nc1nc2c(s1)CCCC2 (centres undefined)	-18%	21%	?	45µM*	2%	-5%
CC(C)c1ccc(OCCCN2CCCC2)cc1	56µM*	-26%	56µM*	-10%	·	-12%
COc1ccccc1N1CCN(S(=O)(=O)CCNC(=O)COc2ccccc2F)CC1	-14%	25%[57 µM]	3%	-20%[59 µM]	2%	·
CCOC(=O)c1c(C)[nH]sc1=S	25µM*	?	-3%	3.5µM*	2%	?
COc1ccccc1N1CCN(C(=O)CC(NC(=O)c2ccccc2Cl)c2ccccc2)CC1 (centres undefined)	-8%	27%	6%	45µM*	-8%	·
O=C(O)c1cc(-c2ccc(/C=C3\NC(=O)N(c4ccccc4)C3=O)o2)ccc1Cl	56µM*	-4%	79µM*	45µM*	8.9µM*	79µM*
Cc1ccc(Sc2ccc(N3CCC(C(=O)Nc4ccc(C)c(F)c4)CC3)nn2)cc1	-9%	22%	1%	6%[59 µM]	1%	·
COC(=O)[C@@]12CCCN1[C@H](c1ccc(-c3ccccc3)cc1)[C@H]1C(=O)N(C)C(=O)[C@H]12	79µM*	7%	-13%	15%[2.33 µM]	3%	·
N[C@H](C(=O)O)[C@H](O)C(=O)O	·	·	·	15%[12.7 µM]	9%[56.1 µM]	89µM*!
COc1ccc(-n2c(Cc3cccn3C)nnc2SCC(=O)Nc2ccccc2C)cc1	-33%	9%	-38%	?	0%	-8%
C#CCOCCOCCOCCNc1nc(N2CCN(C(=O)CCCCCCCCCCNC(=O)[C@H]([C@@H](C)CC)n3cc(CCCCCN)nn3)CC2)nc(N2CCN(C(=O)CCCCCCCCCCNC(=O)[C@H]([C@@H](C)CC)n3cc(CCCCN=C(N)N)nn3)CC2)n1	·	·	56µM*	14%[2.33 µM]	15%	·
CC(=O)Nc1cccc(C2=CC(c3ccco3)n3ncnc3N2)c1 (centres undefined)	·	·	·	?	8%	-22%
CCCCN(C/C=C/c1ccccc1OC)Cc1ccccc1	1.3µM*	?	?	18µM*	·	-3%
O=C(CNC(=O)c1ccc(Br)o1)NNC(=O)c1ccccc1F	-8%	11%	-15%	·	0%	16%
C/C(=N\NC(=O)c1cc2ccccc2cc1O)c1ccccn1	18µM*	20%[57 µM]	10µM*	·	-4%	13%
O=C(CC1SC(=O)N(c2ccccc2)C1=O)Nc1ccccc1 (centres undefined)	-34%	-4%	-36%	?	0%	?
CCCCNC(=O)CNC(=S)N(Cc1ccc(C)cc1)Cc1ccco1	-33%	-16%	-37%	28µM*	4%	56µM*
COc1cc2c(cc1NC(=O)CCCN1C(=O)CCC1=O)oc1ccccc12	-14%[11.4 µM]	-1%	-3%	3%[12.7 µM]	3%	-5%
COc1ccc(/C=C2\C(=O)ON=C2c2ccccc2)cc1	35µM*	-7%	?	40µM*	·	40µM*
CCN1CCN(c2ncc3c(n2)CCN(Cc2ccc(C)s2)C3)CC1	79µM*	-20%	?	?	1%	·
Cc1cccc(N(CC(=O)NCc2ccccc2)C(=O)Cn2nnc(-c3ccc(C)o3)n2)c1	-14%	27%	7%	-4%	-3%	22%
Cn1c(=O)c(=O)n(C)c2cc(N3CCOCC3)c(NS(=O)(=O)c3ccc(Cl)cc3)cc21	-15%	12%	-22%	-45%[59 µM]	3%	·
